In the library only some 4% were active in any assay of this set; here they are far more common.
GDH-TPI inh: counter-screen for M. tuberculosis FBA inhibitors: GDH-TPI coupled enzymes | GDH-TPI coupled enzyme counterscreen, NADH absorbance | inhibition, % at 4.8 µM | 360,000 compounds, 1.2% hits | AID 588335; in the data active = inhibition above about 30%;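 note: 0% = DMSO wells and 100% = wells lacking the enzyme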
Mtb betalactam: beta-lactam sensitization of Mtb H37Rv | inhibition, % at 25 µM | 330,000 compounds, 0.27% hits | M. tuberculosis H37Rv growth with meropenem, percent inhibition; call rule not given here;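 note: growth measured after seven days incubation then overnight dye step; 0% = bacteria only wells and 100% = bacteria with antibiotic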
Rv3671c inh: Rv3671c (M. tuberculosis) protease inhibition | inhibition, % at 5.96 µM | AID 2606 | 320,000 compounds, 0.048% hits | P9WHR9; in the data active = inhibition above about 38%;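 note: extracellular domain of Rv3671c used as enzyme; 0% = enzyme with DMSO and 100% = no enzyme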
RecA splice inh: inhibitors of M. tuberculosis RecA intein splicing. P9WHJ3. cell-free RecA intein splicing, fluorescence. inhibition, % (test concentration not listed). 290,000 compounds, 0.75% hits; in the data active = inhibition above about 30%; inconclusive = no clear call, values can overlap the other calls;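 note: 0% = vehicle wells and 100% = reference inhibitor control wells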
Target sequence (P9WHJ3 whole entry, looked up, canonical isoform): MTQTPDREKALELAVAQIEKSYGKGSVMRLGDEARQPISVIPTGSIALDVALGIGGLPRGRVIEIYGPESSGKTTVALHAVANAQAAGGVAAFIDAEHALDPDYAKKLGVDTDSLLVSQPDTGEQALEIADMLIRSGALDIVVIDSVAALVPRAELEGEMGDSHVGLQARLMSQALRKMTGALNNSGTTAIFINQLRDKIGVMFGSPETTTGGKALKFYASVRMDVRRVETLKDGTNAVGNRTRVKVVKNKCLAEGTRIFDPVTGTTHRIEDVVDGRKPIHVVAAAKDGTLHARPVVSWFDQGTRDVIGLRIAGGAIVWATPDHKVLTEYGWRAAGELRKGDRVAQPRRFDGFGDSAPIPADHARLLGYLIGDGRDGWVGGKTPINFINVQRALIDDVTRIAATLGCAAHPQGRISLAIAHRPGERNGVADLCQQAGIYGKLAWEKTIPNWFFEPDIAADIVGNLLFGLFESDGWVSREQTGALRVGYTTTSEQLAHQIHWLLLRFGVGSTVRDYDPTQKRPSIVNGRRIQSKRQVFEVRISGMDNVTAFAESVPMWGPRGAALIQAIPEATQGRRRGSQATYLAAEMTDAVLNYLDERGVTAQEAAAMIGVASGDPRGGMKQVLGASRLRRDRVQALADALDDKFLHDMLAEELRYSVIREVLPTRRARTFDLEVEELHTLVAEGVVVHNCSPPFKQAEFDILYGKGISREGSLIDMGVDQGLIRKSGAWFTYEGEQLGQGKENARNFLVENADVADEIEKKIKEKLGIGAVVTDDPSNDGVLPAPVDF
Mtb UGM inh: blocks M. tuberculosis UGM enzyme; inhibition, % at 10 µM; 320,000 compounds, 0.06% hits; purified UGM, fluorescence polarization probe displacement; P9WIQ1; in the data active = inhibition above about 10%, passing the limit was not always enough; inconclusive = no clear call, values can overlap the other calls
Mtb FBA inh: Mtb fructose-bisphosphate aldolase inhibition; P9WQA3; purified M. tuberculosis FBA, fluorescence read-out; inhibition, % at 1 µM; 360,000 compounds, 2.3% hits; AID 588726; in the data active = inhibition above about 27%;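 note: 0% = vehicle and 100% = reference inhibitor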
* = called active by the depositor; i = inactive; ? = inconclusive; nt = no result given; + = active, no number.

SMILES	GDH-TPI inh	Mtb betalactam	Rv3671c inh	RecA splice inh	Mtb UGM inh	Mtb FBA inh
c1coc(-c2nc(-c3ccco3)c(-c3ccco3)nc2-c2ccco2)c1	28.3	-7.2	7.9	nt	0.2	31.9*
O=C(N/N=C/c1ccc[nH]1)c1cccnc1	45.3*	3.5	2.8	-0.2	-0.7	0.0
CN(C)C(=O)c1cc(C(=O)c2ccc(C(F)(F)F)cc2)c[nH]1	3.9	-4.7	-0.6	-2.1	1.4	4.7
COc1ccc(/C=C2/SC(=S)N(c3ccc(S(=O)(=O)Nc4nccs4)cc3)C2=O)cc1	12.2	0.5	-44.7	1.0	1.3	-6.5
CCC1(C)Cc2ccccc2-c2nc(NCCO)[nH]c(=O)c21 (stereo unspecified)	16.3	-9.3	1.2	1.4	3.5	170.6*
Cc1ccc2nc3c(cc(C(=O)NCCc4ccccc4)c(=N)n3CCCN3CCOCC3)c(=O)n2c1	0.8	7.4	-4.6	-285.1	3.1	122.3*
Cn1cc(C(=O)N/N=C/C=C/c2ccccc2)ccc1=O	39.9*	-1.4	3.0	-0.5	-0.7	-4.1
COc1ccc2cc(CN(Cc3ccco3)Cc3nnnn3C3CCCCC3)c(=O)[nH]c2c1	27.1	4.9	-4.3	7.2	-1.7	3.5
C=CCN([C@@H](CC(C)C)C(=O)OC)S(=O)(=O)N(CC=C)[C@@H](CC(C)C)C(=O)OC	-6.9	-0.6	8.3	nt	2.0	1.0
CC1=C(C(=O)Nc2cccc(C(=O)N3CCN(c4cccc(C(F)(F)F)c4)CC3)c2)SCCO1	-7.4	7.1	1.3	10.1	1.0	-3.1
C=CCn1c(O)c(N=NC(=O)C(O)c2ccccc2)c2ccccc21 (stereo unspecified)	38.8*	-4.2	-0.9	1.7	2.0	3.0
C[n+]1cccc(C(=O)N/N=C/c2ccc3c(c2)OCO3)c1	24.9	-5.9	1.4	nt	-1.4	1.2
CC(C)NC(=S)N/N=C/c1cccs1	38.4*	96.3	5.4	1.1	-0.5	-5.5
O=C(O)c1cc(Cl)nc2ccccc12	-13.6	3.7	1.0	1.4	2.4	-3.7
CCCCC1=CC2=CC(=O)C(C)(OC(=O)c3cnc4ccccc4n3)C(=O)C2=CO1 (stereo unspecified)	nt	-2.6	7.5	33.9*	1.6	nt
COc1ccccc1Nc1nc2ccc(C)cc2n2cnnc12	15.1	2.1	-11.1	-5.4	-0.4	0.9
CSc1cc(-c2ccccc2)[nH]c(=O)c1C#N	18.8	-2.0	4.8	-2.8	3.0	34.2*
CCOc1ccc2[nH]c3nc(SCC(=O)NC4CC4)nnc3c2c1	-3.3	-3.2	2.9	2.0	-2.8	-1.2
O=S(=O)(c1cccs1)N1CN(Cc2cccs2)c2nc3ccccc3nc21	16.7	0.2	-20.7	-1.4	-1.1	103.0*
O=C(O)c1ccccc1NN=Cc1ccccc1	35.8*	nt	nt	nt	nt	5.2
CN(C)c1ccc(C=Nc2ccccc2C(N)=O)cc1	38.3*	-3.9	-12.0	nt	4.0	5.5
O=C(Nc1ncc([N+](=O)[O-])s1)c1ccc2c(c1)OCO2	8.8	13.1	-5.8	30.5*	4.3	-22.5
Cn1c(CNC(=O)c2ccccc2F)nnc1SCC(=O)Nc1nnc(C2CC2)s1	6.7	-4.7	-2.8	6.2	1.9	4.8
CNC(=O)CSc1n[nH]c(-c2cc(Cl)ccc2OC)n1	6.2	6.7	4.8	0.2	1.0	2.3
N#Cc1c(NC(=O)c2cc(C3CC3)on2)sc2c1CCC2	33.6*	3.2	1.7	-2.2	3.5	1.2
SMILES	GDH-TPI inh	Mtb betalactam	Rv3671c inh	RecA splice inh	Mtb UGM inh	Mtb FBA inh
Cc1ccc(S(=O)(=O)c2c(C)cc(-c3ccccc3)[nH]c2=O)cc1	27.5	-1.2	-5.0	0.8	-0.4	81.1*
COc1cccc(-c2c(NC(=O)c3ccco3)oc3ccc(Cl)cc3c2=O)c1	35.9*	4.9	-2.5	-4.0	4.3	-0.1
Nc1ccn(CC(=O)NCCNc2ccc([N+](=O)[O-])cn2)c(=O)n1	32.8*	-1.6	-4.9	nt	2.5	2.8
CCCCc1cc(=O)oc2cc(O)ccc12	5.4	-7.7	-0.8	-23.4	2.7	+
COC(=O)C1C2C=CC3(CN(Cc4cccs4)C(=O)C13)O2 (stereo unspecified)	1.2	2.6	-5.8	-1.1	3.0	6.0
C/C(=N\NC(=O)c1ccc(C(=O)N/N=C(\C)c2ccco2)o1)c1ccco1	31.3*	-3.6	-15.1	-1.6	0.4	0.4
O=C(O)c1cccc(N2C(=O)CSC2c2ccccc2)c1 (stereo unspecified)	-4.8	7.0	-3.0	8.2	1.6	-0.1
COc1cc(/C=C/C(=O)c2ccc3c(c2)OCCO3)cc(Br)c1OCC(=O)N(C)C	18.7	98.7	-3.0	5.3	-10.1	-5.6
COCc1cc(C)nc(N/N=C/c2ccc(-c3ccc(C(=O)O)c(Cl)c3)o2)c1C#N	nt	-0.2	-1.3	-0.7	3.6	nt
C[C@@H]1CCCCO[C@@H](CN(C)Cc2ccncc2)[C@@H](C)CN([C@H](C)CO)C(=O)c2cc(NC(=O)c3ccccc3)ccc2O1	8.5	nt	nt	nt	nt	-1.8
O=C(c1cn2ccccc2n1)N1CCCC(Nc2ccc(F)c(F)c2)C1 (stereo unspecified)	-1.0	-1.9	-5.6	0.0	0.4	3.7
CC(C)C[C@H](NC(=O)[C@H](Cc1ccccc1)n1c(=O)[nH]c2ccccc2c1=O)C(=O)N1CCC[C@H]1C(=O)O	-3.9	0.2	-0.9	-2.8	-0.7	2.7
O=C(O)C1=NN(c2cc(Cl)c(S(=O)(=O)O)cc2Cl)C(=O)C1	13.2	nt	nt	nt	nt	4.0
Cc1ccc(S(=O)(=O)c2c(N)n(CCCN(C)C)c3nc4ccccc4nc23)cc1	42.1*	-0.7	-0.1	-40.3	3.7	127.6*
COc1cc(/C=C/C(=O)Nc2nc3ccc(S(=O)(=O)N(C)C)cc3s2)cc(OC)c1OC	47.8*	4.3	-19.2	-11.5	0.0	25.4
COCCCNC(=O)c1c(N)n(-c2ccc(S(N)(=O)=O)cc2)c2nc3ccccc3nc12	25.4	-3.1	-2.9	-140.1	-0.7	+
Cc1onc(-c2ccccc2Cl)c1C(=O)Nc1cccc(-c2cn3cccnc3n2)c1	30.9*	-5.6	-4.8	nt	-0.2	128.5*
CN(C(=O)c1ccc(NC(=O)Cc2ccc(NC(=O)C3CCN(S(=O)(=O)c4cccc([N+](=O)[O-])c4)CC3)cc2)cc1)C1CCCC1	9.1	nt	nt	nt	nt	0.1
O=C(CCl)N1N=C(c2ccco2)CC1c1ccco1 (stereo unspecified)	12.7	98.9	2.4	53.9*	2.6	-2.1
COc1cccc(-c2nnc(NC(=O)c3ccc(Cl)s3)o2)c1	40.9*	95.5	5.3	-0.5	0.0	3.1
COc1ccc(S(=O)(=O)/C(C#N)=C/Nc2ccc(NC(C)=O)cc2)cc1	31.4*	1.9	nt	-3.6	-1.4	-3.4
CC(=O)c1ccc(N2CCN(S(=O)(=O)c3ccc4c(c3)NC(=O)CO4)CC2)cc1	28.4	4.9	7.2	0.6	-0.7	-0.2
CCC1Nc2ncnc(N3CCc4ccccc4C3)c2N(Cc2ccc(Br)cc2)C1=O (stereo unspecified)	nt	nt	nt	nt	nt	5.7
Cc1ccc(S(=O)(=O)c2c(N)n(CC3CCOC3)c3nc4ccccc4nc23)cc1 (stereo unspecified)	21.9	-5.9	-4.2	-14.6	-0.1	+
